# From PubChem
# Compounds with a hit are over-represented: about 2.4% of the library has one in this group of screens.
# ABHD5 PLIN5 PPI – ABHD5-PLIN5 protein interaction inhibition. AID 602281. Q00G26+Q8WTS1. Split G. princeps luciferase complementation, luminescence, 4 h. inhibition, % at 4 µM. actives 0.78% (n = 360,000);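 active means inhibition above the mean inhibition across every tested compound plus 3 SD, cut at about 22% in these data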;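 further: 0% = DMSO only wells and the 100% control is not disclosed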
# NOD2 RIPK2 PPI – NOD2-RIPK2 protein interaction inhibition. AID 624267. actives 0.38% (n = 360,000). CHO BLA complementation NOD2-RIPK2, CCF4 ratio. inhibition, % at 4.98 µM; in the data active means inhibition above about 21%;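 further: 0% = vehicle only and 100% = reference blocker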
# m5-HT2A agonist – agonists of mouse serotonin 5-HT2A receptor (HTR2A) | P35363 | CHO-K1 mHTR2A beta-arrestin complementation, luminescence; percent of 30 µM serotonin response | activation, % at 7.6 µM | actives 0.66% (n = 360,000) | AID 624169;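 active means activation above a run cutoff, the mean activation of all tested compounds plus 3 SD, cut at about 14% in these data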;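 further: 0% = plate median of compound wells and 100% = 30 µM serotonin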
# CRFR2-BP antag – antagonists of CRF-binding protein/CRF-R2 receptor complex; HEK293 CRF-R2/CRF-BP, CRF-induced calcium fluorescence; inhibition, % at 11.8 µM; actives 0.59% (n = 350,000);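 active means inhibition of the ligand-induced calcium signal above about 50% at the single tested concentration, limit read from the data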
# TLR4-MyD88 BLA – inhibitors of human TLR4-MyD88 binding; O00206+Q99836; HeLa CL3-4 TLR4/MyD88 BLA complementation, FRET ratio; inhibition, % at 8.4 µM; actives 0.18% (n = 200,000); AID 861; in the data active means inhibition above about 25%;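 further: 0% = vehicle and 100% = reference inhibitor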
# TLR9-MyD88 block – blocks human TLR9 binding to MyD88; AID 504734; actives 0.21% (n = 340,000); inhibition, % at 4.98 µM; CHO BLA complementation TLR9-MyD88, CCF4 FRET ratio;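 active means inhibition above the mean over all tested compounds plus 3 SD, cut at about 21% in these data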;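 further: 0% = DMSO only wells and 100% = clavulanate BLA inhibitor control wells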
# ABHD5-PLIN5 conf – confirmation of human ABHD5-PLIN5 interaction inhibitors | biochemical ABHD5-PLIN5 interaction, luminescence | inhibition, % at 4 µM | AID 651612 | shares compounds with ABHD5 PLIN5 PPI | actives 67% (n = 2,200); in the data active means inhibition above about 23%;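 further: 0% = DMSO vehicle wells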
# HNF4 split-luc – active in HNF4 split-luciferase counter-screen for ABHD5-PLIN5 inhibitors; inhibition, % at 4 µM; AID 651674; HNF4 dimerization, luminescence, biochemical; shares compounds with ABHD5 PLIN5 PPI; actives 77% (n = 2,200);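 active means mean inhibition across replicate wells exceeding the computed hit threshold, cut at about 13% in these data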;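 further: light from luciferase halves that rejoin when HNF4 fusion proteins dimerize; 0% = DMSO only wells and the 100% control is not given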
# * hit, by the source's call; . = no result given.
SMILES,ABHD5 PLIN5 PPI,NOD2 RIPK2 PPI,m5-HT2A agonist,CRFR2-BP antag,TLR4-MyD88 BLA,TLR9-MyD88 block,ABHD5-PLIN5 conf,HNF4 split-luc
O=C(Nc1ccccc1)c1cnc2n(c1=O)CCS2,2,5,3,-7,-2,-6,.,.
O=C(/C=C/c1ccc2c(c1)OCO2)c1cccnc1,28*,-17,-5,-7,.,1,63*,54*
CN(C(=O)CN1CCN(c2cc(-c3ccc(-c4ccccc4)cc3)ncn2)CC1)c1ccccc1,5,7,6,.,.,.,.,.
CCC1(C(=O)OC)NC(c2ccco2)C2C(=O)N(c3ccccc3)C(=O)C21 (stereo not given),25*,0,-2,-2,-11,3,11,13*
CCCn1nc2cc(C(=O)NCc3ccc(OC)cc3)ccc2c1OCC,-2,-2,2,12,-3,-12,.,.
O=C(Nc1nc2ccccc2[nH]1)NC1CCCCC1,102*,4,-2,-2,.,14,4,3
Cc1ccc(S(=O)(=O)N2CCOCC2)cc1NC(=O)CN(C)CC(=O)Nc1cccc(F)c1,4,-6,-4,-8,.,4,.,.
O=C1Nc2ccccc2-n2nnnc2C1N1CCN(c2ccccn2)CC1 (stereo not given),-5,-3,-5,.,.,.,.,.
CCCN1C2CCCC1CC(NC(=O)c1ccc(C(C)(C)C)cc1)C2 (stereo not given),1,2,-6,2,.,-2,.,.
CN1C(=O)CC2(C)C1=CCc1scnc12 (stereo not given),1,-11,-3,.,.,.,.,.
O=C(/C=C\c1ccc(-c2ccccc2)o1)c1ccccc1,38*,-9,1,-11,15,6,67*,90*
O=S(=O)(Nc1ccc(Cl)cc1)c1ccc(N2CCOCC2)c(NC(=S)NCCN2CCOCC2)c1,31*,3,5,-7,-15,2,-5,48*
Cc1ccc(C(=O)/C=C\C(=O)c2ccc(C)cc2)cc1,18,3,3,-48,-8,-1,.,.
O=C1/C(=C/c2ccncc2)CCc2ccccc21,34*,-4,3,-7,.,-5,62*,59*
Cc1nn(-c2ccccc2)c2nc(-c3ccncc3)cc(C(=O)NCc3ccco3)c12,24*,9,-6,-26,6,7,21,26*
COc1ccc(N2CSC(=S)N(c3ccc(OC)cc3)C2)cc1,-11,-3,0,9,.,-6,.,.
O=C1C(=O)c2c(C(=O)c3ccccc3)coc2-c2ccccc21,69*,-6,1,-10,11,-2,85*,45*
COc1cccc(-n2nc(C#N)c(Cl)cc2=O)c1,29*,70*,-4,74*,6,17,37*,41*
C#CCOCCOCCOCCNc1nc(N2CCN(C(=O)CCCCCCCCCCNC(=O)[C@@H](CCSC)n3cc(CCO)nn3)CC2)nc(N2CCN(C(=O)CCCCCCCCCCNC(=O)[C@H](CO)n3cc(CCCCCN)nn3)CC2)n1,46*,8,4,-23,.,1,12,1
CCOC(=O)N1CCc2c(sc(NC(=O)CCS(=O)(=O)c3ccccc3)c2C(N)=O)C1,30*,-1,-2,15,.,-14,24*,37*
Cn1c(=O)n(C)c2cc(S(=O)(=O)Nc3ccccc3O)ccc21,4,-2,1,-2,0,-7,.,.
COc1nc(NC(C)C)nc(N(C#N)CN2C(=O)c3ccccc3S2(=O)=O)n1,26*,7,-3,6,.,1,29*,26*
CC1=CC(C)(C)Nc2ccc(OC(=O)c3cccnc3)cc21,78*,10,-2,15,18,5,97*,72*
COc1ccc(OC(=O)c2cnc3n(c2=O)CCS3)cc1,41*,-11,-2,8,.,5,0,1
CC(=O)c1ccc(Nc2nc(C(N)CCc3ccccc3)cs2)cc1 (stereo not given),-1,-14,2,.,.,.,.,.
SMILES,ABHD5 PLIN5 PPI,NOD2 RIPK2 PPI,m5-HT2A agonist,CRFR2-BP antag,TLR4-MyD88 BLA,TLR9-MyD88 block,ABHD5-PLIN5 conf,HNF4 split-luc
CN(C)S(=O)(=O)N1CCC(Oc2cccc(C(=O)NC3CCCCCC3)c2)CC1,-3,2,9,1,.,5,.,.
Cc1ccc(C(=O)Nc2nc3ccccc3c(=O)s2)cc1,29*,-8,5,-28,8,-2,6,-10
COc1ccc([N+](=O)[O-])c(C=CC(=O)c2ccccn2)c1,53*,-10,7,-12,.,-8,98*,101*
O=C(/C=C/c1ccco1)N1CCN(S(=O)(=O)/C=C/c2ccccc2)CC1,29*,3,1,-1,-11,0,24*,46*
COC(=O)Cc1ccc(OC2(C)CCN(Cc3ccccc3)C2)cc1 (stereo not given),-11,-1,-1,.,.,.,.,.
COc1cc(C(=O)NCCN2C(=O)S/C(=C\c3cccs3)C2=O)cc(OC)c1OC,-5,-13,0,5,4,-2,.,.
Cc1oc(=O)c(NC(=O)c2ccc(Cl)cc2)cc1C(=O)c1ccccc1,46*,0,3,-10,5,1,11,95*
CC(=O)c1ccc2noc(-c3ccccc3)c2c1,28*,-2,3,22,10,-10,31*,49*
CC1=C(C(=O)N2CCCCCC2)CC(CC(=O)NCCc2ccccn2)C(=O)N1CCCN1CCCC1=O (stereo not given),6,-8,4,.,.,.,.,.
CC(=O)c1ccc(N2CCN(S(=O)(=O)c3ccc4c(c3)C(Cl)(Cl)C(=O)N4)CC2)cc1,31*,8,5,.,.,.,56*,51*
Cc1cc(Br)cn2c(Cc3ccccc3)c(-c3cccc(Cl)c3)nc12,-3,2,6,.,.,.,.,.
OC(Cc1ccccc1)c1ncc(-c2ccc3ccccc3c2)[nH]1 (stereo not given),-20,-17,-3,.,.,.,.,.
COc1cccc(C(C)(O)c2nc(-c3cccc(C(C)C)c3)cs2)c1 (stereo not given),-6,1,-2,.,.,.,.,.
Cc1cccc(C(=O)OCC(=O)NCc2cccs2)c1,5,-3,7,20,8,-7,.,.
O=[N+]([O-])/C=C/c1cc2ccccc2[nH]1,41*,-2,-6,-3,.,4,71*,58*
CC1(C(=O)NS(=O)(=O)c2cccc(C#N)c2)CCN1C(=O)C1(c2ccccc2)CC1 (stereo not given),2,-2,4,.,.,.,.,.
